Data published in the supplement of paper PMC10849652.
About 8,800 targets were measured; listed, in parts, are those with a hit and a random draw of the rest. About 0.5% of all pairs of compound and target were hits. Values without a mark were called inactive.

Assays:
Experiment in all cases: log2 fold change, soluble protein after heating vs DMSO (PISA); higher = thermal stabilisation; K562 lysate, 10 uM; active = over 0.2 and 3.5 SD of the protein, either way, in both replicates (recomputed)
[1] = compound: NCC(=O)Nc1ccc(-n2nc(C(F)(F)F)cc2-c2ccc3c(ccc4ccccc43)c2)cc1
Procedure, shortened: (§1)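 Log-two fold change in thermal stability relative to solvent controls is reported from duplicates. For each sample, crude K562 extract from dounce-homogenised pellets in PBS pH 7.4 with 1 mM MgCl2, at 1 mg/mL protein, was treated with 10 μM compound for 30 min. Aliquots heated for 3 min across 48°C-58°C were pooled, brought to 0.5% NP-40 at 4°C and cleared at 21,000xg for 90 min. The supernatant was quantified by TMTpro 16plex LC-MS/MS with channel sums equalised.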

vorinostat = compound: O=C(CCCCCCC(=O)Nc1ccccc1)NO [vorinostat]
Procedure, shortened: as §1

silmitasertib = compound: O=C(O)c1ccc2c(c1)nc(Nc1cccc(Cl)c1)c1ccncc12 [silmitasertib]
Procedure, shortened: as §1

[2] = compound: O=C1NC(=O)C(c2cnc3ccccn23)=C1c1cn2c3c(cc(F)cc13)CN(C(=O)N1CCCCC1)CC2
Procedure, shortened: as §1

entospletinib = compound: c1cn2cc(-c3ccc4cn[nH]c4c3)nc(Nc3ccc(N4CCOCC4)cc3)c2n1 [entospletinib]
Procedure, shortened: as §1

Sequence of UniProt Q9Y4E6 (Q9Y4E6 whole entry, looked up): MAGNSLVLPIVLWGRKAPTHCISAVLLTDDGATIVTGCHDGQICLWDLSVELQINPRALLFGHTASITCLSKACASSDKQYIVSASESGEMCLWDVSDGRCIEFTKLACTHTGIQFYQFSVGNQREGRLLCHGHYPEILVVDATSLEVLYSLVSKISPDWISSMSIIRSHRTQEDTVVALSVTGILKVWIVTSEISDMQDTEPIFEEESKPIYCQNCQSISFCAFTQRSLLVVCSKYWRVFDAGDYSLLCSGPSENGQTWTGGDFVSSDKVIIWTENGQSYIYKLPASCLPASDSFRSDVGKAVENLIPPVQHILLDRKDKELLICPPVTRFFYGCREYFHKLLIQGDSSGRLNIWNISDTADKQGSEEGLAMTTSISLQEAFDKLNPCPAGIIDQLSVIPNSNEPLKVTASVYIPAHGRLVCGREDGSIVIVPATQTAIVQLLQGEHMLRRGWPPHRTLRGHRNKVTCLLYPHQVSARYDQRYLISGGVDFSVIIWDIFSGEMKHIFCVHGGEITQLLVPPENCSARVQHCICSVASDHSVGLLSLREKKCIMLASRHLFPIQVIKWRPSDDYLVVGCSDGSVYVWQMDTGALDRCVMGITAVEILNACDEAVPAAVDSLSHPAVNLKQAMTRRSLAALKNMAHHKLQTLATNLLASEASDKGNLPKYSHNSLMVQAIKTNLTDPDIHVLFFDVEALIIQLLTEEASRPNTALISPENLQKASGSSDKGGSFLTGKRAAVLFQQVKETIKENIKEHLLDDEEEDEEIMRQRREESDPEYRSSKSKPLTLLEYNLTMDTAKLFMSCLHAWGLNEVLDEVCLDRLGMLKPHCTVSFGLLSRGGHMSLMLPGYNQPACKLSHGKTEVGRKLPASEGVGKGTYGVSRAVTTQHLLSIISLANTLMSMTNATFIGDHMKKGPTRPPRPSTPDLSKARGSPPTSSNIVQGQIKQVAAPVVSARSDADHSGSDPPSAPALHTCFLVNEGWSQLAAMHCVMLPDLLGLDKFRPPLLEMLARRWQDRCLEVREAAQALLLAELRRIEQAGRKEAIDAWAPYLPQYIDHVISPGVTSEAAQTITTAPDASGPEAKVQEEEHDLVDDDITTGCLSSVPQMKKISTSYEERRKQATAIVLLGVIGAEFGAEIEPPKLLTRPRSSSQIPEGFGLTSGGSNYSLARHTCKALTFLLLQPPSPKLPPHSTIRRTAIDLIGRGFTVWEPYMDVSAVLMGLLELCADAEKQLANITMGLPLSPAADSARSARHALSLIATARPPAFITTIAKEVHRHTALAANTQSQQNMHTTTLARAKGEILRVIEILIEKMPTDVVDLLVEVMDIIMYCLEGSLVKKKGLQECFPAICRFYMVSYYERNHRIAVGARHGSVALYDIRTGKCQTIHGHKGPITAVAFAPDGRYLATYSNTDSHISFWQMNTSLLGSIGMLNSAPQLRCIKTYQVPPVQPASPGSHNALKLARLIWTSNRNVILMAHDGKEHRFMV
Sequence of UniProt O75362 (O75362 whole entry, looked up): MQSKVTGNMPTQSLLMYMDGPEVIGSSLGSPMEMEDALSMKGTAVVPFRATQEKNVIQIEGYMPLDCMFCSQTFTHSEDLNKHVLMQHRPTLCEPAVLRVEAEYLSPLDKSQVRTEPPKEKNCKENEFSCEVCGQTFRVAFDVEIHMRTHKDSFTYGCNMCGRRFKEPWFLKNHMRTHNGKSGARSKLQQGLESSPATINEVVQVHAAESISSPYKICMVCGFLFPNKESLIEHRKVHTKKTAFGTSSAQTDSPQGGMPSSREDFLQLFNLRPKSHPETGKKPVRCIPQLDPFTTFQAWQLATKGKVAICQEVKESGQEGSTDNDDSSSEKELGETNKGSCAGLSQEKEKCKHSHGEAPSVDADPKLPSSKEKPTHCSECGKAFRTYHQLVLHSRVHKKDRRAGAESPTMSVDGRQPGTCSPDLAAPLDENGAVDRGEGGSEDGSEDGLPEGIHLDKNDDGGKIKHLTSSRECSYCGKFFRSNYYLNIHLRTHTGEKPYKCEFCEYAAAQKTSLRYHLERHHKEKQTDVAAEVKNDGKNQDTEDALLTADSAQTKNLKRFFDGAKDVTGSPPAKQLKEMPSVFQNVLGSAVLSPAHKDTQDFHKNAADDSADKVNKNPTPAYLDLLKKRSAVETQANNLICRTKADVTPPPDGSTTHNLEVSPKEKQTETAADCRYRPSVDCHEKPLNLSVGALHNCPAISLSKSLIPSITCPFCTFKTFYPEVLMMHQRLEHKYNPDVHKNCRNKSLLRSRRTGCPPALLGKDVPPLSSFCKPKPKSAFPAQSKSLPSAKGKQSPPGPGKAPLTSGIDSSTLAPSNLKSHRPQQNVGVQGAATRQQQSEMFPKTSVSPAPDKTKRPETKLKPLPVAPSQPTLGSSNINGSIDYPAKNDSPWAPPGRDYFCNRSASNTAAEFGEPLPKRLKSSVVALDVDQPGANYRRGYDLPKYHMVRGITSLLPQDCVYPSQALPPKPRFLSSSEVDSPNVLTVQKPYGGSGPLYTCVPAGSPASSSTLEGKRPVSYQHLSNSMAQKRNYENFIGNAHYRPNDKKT
Sequence of UniProt Q70J99 (Q70J99 whole entry, looked up): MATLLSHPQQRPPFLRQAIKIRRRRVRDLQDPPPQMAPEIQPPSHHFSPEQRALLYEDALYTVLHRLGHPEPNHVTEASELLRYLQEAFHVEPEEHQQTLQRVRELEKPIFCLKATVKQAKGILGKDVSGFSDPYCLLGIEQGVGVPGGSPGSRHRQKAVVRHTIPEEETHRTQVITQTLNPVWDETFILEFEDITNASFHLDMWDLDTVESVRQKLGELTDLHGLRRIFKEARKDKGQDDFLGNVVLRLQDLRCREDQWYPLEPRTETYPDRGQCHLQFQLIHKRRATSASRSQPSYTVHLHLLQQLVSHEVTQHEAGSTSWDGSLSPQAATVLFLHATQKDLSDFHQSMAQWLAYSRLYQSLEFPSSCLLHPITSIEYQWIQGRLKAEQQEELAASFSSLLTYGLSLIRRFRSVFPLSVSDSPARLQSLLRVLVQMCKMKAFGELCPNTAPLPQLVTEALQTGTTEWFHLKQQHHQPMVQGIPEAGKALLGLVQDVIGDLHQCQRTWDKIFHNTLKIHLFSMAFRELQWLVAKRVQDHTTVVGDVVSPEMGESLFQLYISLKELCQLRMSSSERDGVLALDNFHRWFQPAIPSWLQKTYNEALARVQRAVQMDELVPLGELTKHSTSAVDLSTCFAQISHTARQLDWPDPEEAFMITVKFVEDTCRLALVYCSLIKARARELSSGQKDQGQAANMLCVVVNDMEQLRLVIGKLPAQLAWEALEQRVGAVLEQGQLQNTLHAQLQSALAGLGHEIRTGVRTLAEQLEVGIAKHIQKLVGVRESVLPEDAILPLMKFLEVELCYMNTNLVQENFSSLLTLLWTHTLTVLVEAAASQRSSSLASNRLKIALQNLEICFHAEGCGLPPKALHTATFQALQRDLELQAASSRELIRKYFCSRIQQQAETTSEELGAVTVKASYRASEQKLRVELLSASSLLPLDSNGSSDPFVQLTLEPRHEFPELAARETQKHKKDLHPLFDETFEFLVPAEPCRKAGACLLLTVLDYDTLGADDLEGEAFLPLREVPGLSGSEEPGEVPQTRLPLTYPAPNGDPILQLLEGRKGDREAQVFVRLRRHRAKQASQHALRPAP
Sequence of UniProt Q15906 (Q15906 whole entry, looked up): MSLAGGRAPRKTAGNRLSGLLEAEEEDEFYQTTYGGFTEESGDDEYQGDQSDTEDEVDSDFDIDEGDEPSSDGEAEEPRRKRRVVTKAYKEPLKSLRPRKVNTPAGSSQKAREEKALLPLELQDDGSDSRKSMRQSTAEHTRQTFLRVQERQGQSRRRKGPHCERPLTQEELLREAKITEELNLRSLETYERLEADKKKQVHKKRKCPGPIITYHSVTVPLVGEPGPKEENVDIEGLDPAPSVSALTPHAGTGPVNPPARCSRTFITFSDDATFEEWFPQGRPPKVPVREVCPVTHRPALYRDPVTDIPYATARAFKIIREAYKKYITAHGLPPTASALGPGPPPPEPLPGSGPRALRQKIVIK
Sequence of UniProt P22695 (P22695 whole entry, looked up): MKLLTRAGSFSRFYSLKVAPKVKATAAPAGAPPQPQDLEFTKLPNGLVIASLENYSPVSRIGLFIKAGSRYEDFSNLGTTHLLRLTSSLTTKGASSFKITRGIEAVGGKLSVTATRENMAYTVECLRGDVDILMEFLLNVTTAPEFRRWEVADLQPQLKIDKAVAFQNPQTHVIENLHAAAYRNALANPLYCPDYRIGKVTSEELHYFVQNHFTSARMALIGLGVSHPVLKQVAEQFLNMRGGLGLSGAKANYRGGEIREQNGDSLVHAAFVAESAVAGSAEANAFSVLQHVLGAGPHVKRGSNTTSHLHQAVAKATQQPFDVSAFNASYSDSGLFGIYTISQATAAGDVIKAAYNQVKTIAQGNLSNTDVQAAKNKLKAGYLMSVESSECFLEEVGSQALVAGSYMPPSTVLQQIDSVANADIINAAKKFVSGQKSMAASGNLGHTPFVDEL
Sequence of UniProt O95619 (O95619 whole entry, looked up): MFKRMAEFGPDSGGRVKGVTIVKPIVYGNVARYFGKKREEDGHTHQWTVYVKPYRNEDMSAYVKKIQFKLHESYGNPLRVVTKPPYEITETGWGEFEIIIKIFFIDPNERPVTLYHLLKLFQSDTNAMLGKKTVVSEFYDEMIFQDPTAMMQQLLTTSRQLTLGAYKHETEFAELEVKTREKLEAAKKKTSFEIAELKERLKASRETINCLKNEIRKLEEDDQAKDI
Sequence of UniProt Q9UBK9 (Q9UBK9 whole entry, looked up): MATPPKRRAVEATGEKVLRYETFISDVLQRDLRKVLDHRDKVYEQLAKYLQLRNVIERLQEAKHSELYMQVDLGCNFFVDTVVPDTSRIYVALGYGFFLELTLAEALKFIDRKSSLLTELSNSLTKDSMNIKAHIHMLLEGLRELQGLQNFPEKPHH
Sequence of UniProt O00258 (O00258 whole entry, looked up): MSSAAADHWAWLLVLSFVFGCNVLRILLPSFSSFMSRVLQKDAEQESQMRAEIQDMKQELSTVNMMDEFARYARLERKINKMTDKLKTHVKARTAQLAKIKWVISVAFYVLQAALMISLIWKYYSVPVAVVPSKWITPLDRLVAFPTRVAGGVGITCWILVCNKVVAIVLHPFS

| Target | log2 fold change [1] | log2 fold change (vorinostat) | log2 fold change (silmitasertib) | log2 fold change [2] | log2 fold change (entospletinib) |
| --- | --- | --- | --- | --- | --- |
| WRN (UniProt Q14191) | 0.003 | -0.282 (active) | 0.035 | -0.013 | -0.005 |
| USP3 (UniProt Q9Y6I4) | 0.015 | -0.469 (active) | -0.026 | 0.015 | -0.013 |
| VPS11 (UniProt Q9H270) | 0.023 | -0.509 (active) | -0.009 | 0.011 | -0.006 |
| VHL (UniProt P40337) | 0.015 | -0.289 | -0.038 | -0.011 | -0.001 |
| ZMYM1 (UniProt Q5SVZ6) | -0.014 | -0.202 | 0.042 | -0.004 | 0.021 |
| UQCC2 (UniProt Q9BRT2) | -0.019 | 0.121 | -0.021 | -0.06 | -0.039 |
| XPO1 (UniProt O14980) | 0.009 | -0.233 (active) | 0.003 | -0.001 | 0.036 |
| UPF3B (UniProt Q9BZI7) | 0.022 | 0.075 | -0.02 | -0.043 | -0.049 |
| WDCP (UniProt Q9H6R7) | -0.066 | -0.233 (active) | 0.022 | 0.02 | -0.036 |
| UTP18 (UniProt Q9Y5J1) | 0.045 | -0.078 | -0.014 | 0.029 | -0.136 |
| ZBTB40 (UniProt Q9NUA8) | 0.073 | -0.118 | 0.024 | 0.036 |  |
| XAB2 (UniProt Q9HCS7) | -0.012 | -0.259 (active) | 0.005 | -0.023 | -0.006 |
| ZC3HC1 (UniProt Q86WB0) | 0.021 | -0.368 (active) | -0.034 | -0.03 | 0.01 |
| VPS35L (UniProt Q7Z3J2) | 0.019 | -0.266 (active) | 0.027 | -0.006 | 0.015 |
| UQCRC2 (UniProt P22695) | 0.01 | 0.123 | -0.013 | 0.03 | 0.007 |
| XPNPEP1 isoform 3 (UniProt Q9NQW7) | 0.006 | -0.068 | -0.001 | -0.019 | 0.002 |
| USE1 (UniProt Q9NZ43) | -0.113 | -0.029 | 0.028 | 0.053 | -0.036 |
| USP10 isoform 2 (UniProt Q14694) | 0.022 | -0.294 (active) | 0 | -0.002 | -0.002 |
| VPS72 (UniProt Q15906) | 0.11 | -0.401 (active) | -0.018 | -0.029 | -0.014 |
| YTHDF3 (UniProt Q7Z739) | 0.064 | 0.03 | -0.084 | -0.169 | 0.006 |
| USP8 (UniProt P40818) | 0.012 | -0.324 (active) | 0.013 | 0.009 | 0.012 |
| VPS18 (UniProt Q9P253) | -0.016 | -0.386 (active) | 0.04 | 0.015 | -0.006 |
| ZNF593 (UniProt O00488) | -0.029 | 0.191 | -0.001 | 0.044 | 0.027 |
| ZMYND8 isoform 19 (UniProt Q9ULU4) | 0.059 | -0.224 (active) | 0.029 | 0.006 | -0.02 |
| UTP3 (UniProt Q9NQZ2) | 0.307 (active) | 0.143 | 0.022 | -0.039 | 0.02 |
| WDR41 (UniProt Q9HAD4) | -0.017 | -0.284 (active) | 0.022 | -0.08 | 0.01 |
| YEATS4 (UniProt O95619) | 0.042 | 0.057 | -0.029 | -0.046 | -0.037 |
| VANGL1 (UniProt Q8TAA9) | -0.04 | 0.085 | 0.159 | -0.031 | -0.009 |

| Target | log2 fold change [1] | log2 fold change (vorinostat) | log2 fold change (silmitasertib) | log2 fold change [2] | log2 fold change (entospletinib) |
| --- | --- | --- | --- | --- | --- |
| URGCP (UniProt Q8TCY9) | 0 |  |  |  |  |
| ZNF845 (UniProt Q96IR2) | -0.074 | -0.297 | 0.364 (active) | -0.113 |  |
| ZMYM2 (UniProt Q9UBW7) | -0.125 | -0.609 (active) | 0.034 | 0.019 | 0.069 |
| ZDHHC18 (UniProt Q9NUE0) | -0.064 | -0.162 | 0.163 | 0.009 | 0.034 |
| VPS13C (UniProt Q709C8) | 0.005 | 0.062 | -0.033 | 0.027 | -0.051 |
| ZFYVE19 (UniProt Q96K21) | 0.026 | 0.105 | 0.002 | 0.01 | -0.012 |
| WRB (UniProt O00258) | 0.082 | 0.131 | -0.055 | -0.012 | 0.146 |
| VPS39 (UniProt Q96JC1) | 0.009 | -0.194 | 0.01 | -0.005 | 0.013 |
| ZNF217 (UniProt O75362) | 0 | -0.301 (active) | 0.047 | -0.054 | -0.061 |
| WDR6 (UniProt Q9NNW5) | 0.012 | -0.321 (active) | 0.01 | -0.025 | 0 |
| WDR3 (UniProt Q9UNX4) | -0.031 | -0.255 (active) | 0.044 | 0.01 | -0.001 |
| WDR20 isoform 7 (UniProt Q8TBZ3) | 0.01 | 0.009 | 0.087 | -0.013 | 0.018 |
| ZFPM1 (UniProt Q8IX07) | -0.009 | -0.251 (active) | 0 | -0.03 | -0.021 |
| XPO6 (UniProt Q96QU8) | -0.034 | -0.401 (active) | 0.049 | -0.031 | -0.027 |
| UXT isoform 2 (UniProt Q9UBK9) | -0.003 | 0.037 | -0.039 | -0.025 | 0.02 |
| YME1L1 (UniProt Q96TA2) | -0.001 | 0.04 | 0.007 | -0.008 | 0.02 |
| WDR7 (UniProt Q9Y4E6) | -0.01 | -0.236 (active) | 0.032 | 0.01 | -0.017 |
| WDR24 (UniProt Q96S15) | 0.041 | -0.202 | 0.134 | 0.032 | 0.022 |
| ZNF451 (UniProt Q9Y4E5) | 0.064 | -0.538 (active) | -0.003 | -0.013 | 0.019 |
| VPS54 (UniProt Q9P1Q0) | 0.112 | -0.055 | -0.001 | 0.002 | 0.007 |
| ZHX1 (UniProt Q9UKY1) | 0.043 | -0.249 | -0.094 | -0.018 | -0.082 |
| UNC13D (UniProt Q70J99) | 0.022 | -0.211 (active) | 0.002 | -0.006 | 0.026 |
| VCPIP1 (UniProt Q96JH7) | 0.007 | 0.894 (active) | 0.029 | -0.021 | 0.006 |
| VAMP2 (UniProt P63027) | 0.071 | 0.016 | -0.008 | 0.132 | -0.054 |
| USP16 (UniProt Q9Y5T5) | 0.019 | -0.272 (active) | 0.012 | -0.019 | -0.031 |
| VAC14 (UniProt Q08AM6) | -0.02 | -0.229 (active) | 0.041 | 0.005 | -0.008 |
| VPS33A (UniProt Q96AX1) | 0.011 | -0.222 (active) | 0.025 | 0.007 | -0.018 |
